From PubChem BioAssay (NCI) come the findings set out here.

Compounds without any hit were thinned out: in the full panel of roughly 83,000, 20% have a hit.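 Cells were grown in 96-well plates and exposed to the test compound at a single concentration for 48 hours; results are reported as percent growth, with values below 10 considered active.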 Unmarked numbers belong to inactive results. Active and inactive are the calls of the source.

The first assay concerns OVCAR-4 ovarian. In words: NCI-60 one-dose screen, 48 h (100 = growth as untreated, 0 = no growth, -100 = all killed). Particulars: 10 µM unless noted.
`C=C1C(=O)O[C@H]2[C@H]1CC/C(COC(=O)c1ccc(Cl)nc1)=C\CC[C@@]1(C)O[C@@H]21`: the growth was 27.9%.

As for `COc1ccc(/C=N/C2=NNC(C)(c3ccccc3O)N2C(Cc2c[nH]c3ccccc23)C(=O)O)cc1` (stereo unspecified), the growth is 33.3%.

Take `COc1ccc(/C=C/C(=O)/C=C(/C=C/c2ccc(OC)c(OC)c2OC)OB(F)F)c(OC)c1OC`: the growth is 47.4%.

For the compound `Cc1cc(N2CCOCC2)nc(N(CCNc2ccnc3cc(Cl)ccc23)Cc2ccco2)n1`, the growth was 37.2%.

In the case of `NN=C(c1ccc(Cl)cc1)c1ccc(Cl)cc1`, the growth is 103%.

`Cc1cc2c(cc1C)N(C(=O)CCl)CCN2C(=O)CCl`: the growth was -72% (active).

With `COc1cccc(/C=N/C(=S)NC2(C)C3CCC(C3)C2(C)C)c1O` (stereo unspecified), the growth was 45.5%.

Consider `CC(=O)c1cc2c(N)c(C(=O)Nc3cccc(Cl)c3)sc2nc1C`, for which the growth was 84.3%.

As to `CCOC(=O)c1cnc2c(OC)ccc(OC)c2c1Cl`, the growth is 113%.

`CCOc1cccc(Nc2nc(N)nc3[nH]c4ccc(O)cc4c23)c1`: the growth is 66.3%.

For the compound `CC(C)CCC[C@@H](C)[C@H]1CC[C@H]2[C@@H]3CC=C4N(c5ccccc5)C(=O)CC[C@]4(C)[C@H]3CC[C@]12C`, the growth was 103%.

As to `C=C(C)[C@@H]1C/C=C(\COC(=O)[C@H](OC(C)=O)C(NC(=O)c2ccccc2)c2ccccc2)CC[C@H]2O[C@]2(C)CC/C=C(\C)CC1` (stereo partly specified), the growth was 62.3% [5 µM].

Regarding `C/C(=N/NC(=O)Cn1c2ccccc2c2ccncc21)c1cccs1`, the growth is 99.8%.

In the case of `CC(=S)Nc1ccccc1`, the growth is 95.4%.

Consider `Nc1ccc(S(=O)(=O)Nc2cc(I)cc(I)c2)cc1`, for which the growth was 99%.

As to `Cc1cn([C@]2(CF)O[C@H](CO)C2C)c(=O)[nH]c1=O` (stereo partly specified), the growth is 113%.

For the compound `COc1cc(NC(C)CCCN2C(=O)c3ccccc3C2=O)c2nccc(C)c2c1OC` (stereo unspecified), the growth is 70.5%.

On to `O=C(O)c1ccccc1C(=O)c1ccc(I)cc1`, for which the growth was 109%.

As for `CC(C(=O)O)N1C(N)=NNC1c1ccccc1O` (stereo unspecified), the growth was 76.3%.

Take `COc1ccc(C2=NN(C(=O)COc3ccc(Cl)cc3)C(O)(c3cc(F)c(Cl)cc3Cl)C2)cc1OC` (stereo unspecified): the growth is 21.8%.

Regarding `CCCCNC(=O)Oc1ccc(/C(=C(/CC)Cc2ccccc2)c2ccc(OCCCN(C)C)cc2)cc1`, the growth is 74.8%.

For `COc1ccc(C(=O)Cn2cnc3c(Nc4cc(C(=O)Nc5ccc(N6CCN(CCO)CC6)cc5)ccc4C)ncnc32)cc1`, the growth was 106%.

`COc1cc(NC(=O)c2cc(OC)c3ccn(C)c3c2)cc2c1C[C@]1(C)CC[C@@H](O)C(C)(C)[C@H]1O2`: the growth was 84.6%.

In another assay the test system is SK-OV-3 ovarian. The assay is described as above. Particulars: 10 µM unless noted.
Take `CCC1S/C(=N\N=C(/C)c2cccs2)N(c2ccccc2)C1=O` (stereo unspecified): the growth was 121%.

In the case of `COc1ccc2c(c1)/C(=C/c1c(-c3cc(OC)c(OC)c(OC)c3Br)nc3sccn13)C(=O)N2`, the growth is 96.6%.

As to `N#CC(C#N)=C(C#N)c1c[nH]c2ccccc12`, the growth is 82.7%.

Turning to `CNC(=O)NN`, the growth was 95.9%.

For the compound `ClC1c2ccccc2CCc2ccccc21`, the growth was 91.2%.

For the compound `COc1ccc(-c2cc3ccc(N(C)C)cc3nc2N)c(F)c1`, the growth is 46.8%.

On to `CCOC(=O)C(C)(CSSCC(C)(NC(=O)c1ccc2ccccc2c1)C(=O)OCC)NC(=O)c1ccc2ccccc2c1` (stereo unspecified), for which the growth is 107%.

As for `COc1ccc(-c2cc(-c3nnc(SC/C(=N\O)c4ccccc4)n3-c3ccccc3)c3ccccc3n2)cc1`, the growth is 79.4%.

As for `CC(=O)Nc1ccc([I+]c2ccc([N+](=O)[O-])cc2)cc1`, the growth was 94.4%.

Consider `O=[N+]([O-])c1ccc(NS(=O)(=O)c2ccccc2)c2ccccc12`, for which the growth was 34.7%.

In the case of `COc1ccc(-c2c(C#N)cnc(N)c2-c2nc3cc(C)c(C)cc3[nH]2)cc1`, the growth was 46%.

With `S=c1n(CNc2ccc(Cl)nn2)nc(-c2cc(Cl)cc(Cl)c2Cl)n1/N=C/c1ccc(Cl)cc1`, the growth was 107%.

`Cc1ccc2c(c1)Nc1ccc(C)cc1C2(C)C`: the growth is 82.2%.

With `Clc1ccc2c(NCCNc3nc(Cl)nc4ccccc34)ccnc2c1`, the growth was -80.4% (active).

`CN1CCN(Cn2nc(-c3cc(Cl)cc(Cl)c3Cl)n(/N=C/c3ccc(Cl)cc3)c2=S)CC1`: the growth was 101%.

With `C=C1C(=O)O[C@H]2[C@H]1CC/C(COC(=O)c1ccc(Cl)nc1)=C\CC[C@@]1(C)O[C@@H]21`, the growth was 99.3%.

Consider `COc1ccc(/C=N/C2=NNC(C)(c3ccccc3O)N2C(Cc2c[nH]c3ccccc23)C(=O)O)cc1` (stereo unspecified), for which the growth is 46.8%.

Consider `COc1ccc(/C=C/C(=O)/C=C(/C=C/c2ccc(OC)c(OC)c2OC)OB(F)F)c(OC)c1OC`, for which the growth was 76.8%.

As to `Cc1cc(N2CCOCC2)nc(N(CCNc2ccnc3cc(Cl)ccc23)Cc2ccco2)n1`, the growth is 91.1%.

For the compound `NN=C(c1ccc(Cl)cc1)c1ccc(Cl)cc1`, the growth was 105%.

As for `Cc1cc2c(cc1C)N(C(=O)CCl)CCN2C(=O)CCl`, the growth was 53%.

Consider `COc1cccc(/C=N/C(=S)NC2(C)C3CCC(C3)C2(C)C)c1O` (stereo unspecified), for which the growth is 102%.

For the compound `CC(=O)c1cc2c(N)c(C(=O)Nc3cccc(Cl)c3)sc2nc1C`, the growth is 51.3%.

For the compound `CCOC(=O)c1cnc2c(OC)ccc(OC)c2c1Cl`, the growth is 100%.

With `CCOc1cccc(Nc2nc(N)nc3[nH]c4ccc(O)cc4c23)c1`, the growth is 55.9%.

For the compound `CC(C)CCC[C@@H](C)[C@H]1CC[C@H]2[C@@H]3CC=C4N(c5ccccc5)C(=O)CC[C@]4(C)[C@H]3CC[C@]12C`, the growth is 103%.

As for `C=C(C)[C@@H]1C/C=C(\COC(=O)[C@H](OC(C)=O)C(NC(=O)c2ccccc2)c2ccccc2)CC[C@H]2O[C@]2(C)CC/C=C(\C)CC1` (stereo partly specified), the growth was 87.7% [5 µM].

As to `C/C(=N/NC(=O)Cn1c2ccccc2c2ccncc21)c1cccs1`, the growth is 102%.

With `CC(=S)Nc1ccccc1`, the growth was 87.6%.

On to `Nc1ccc(S(=O)(=O)Nc2cc(I)cc(I)c2)cc1`, for which the growth was 117%.

On to `Cc1cn([C@]2(CF)O[C@H](CO)C2C)c(=O)[nH]c1=O` (stereo partly specified), for which the growth is 122%.

With `COc1cc(NC(C)CCCN2C(=O)c3ccccc3C2=O)c2nccc(C)c2c1OC` (stereo unspecified), the growth was 107%.

In the case of `O=C(O)c1ccccc1C(=O)c1ccc(I)cc1`, the growth was 96.4%.

As for `CC(C(=O)O)N1C(N)=NNC1c1ccccc1O` (stereo unspecified), the growth was 105%.

As to `COc1ccc(C2=NN(C(=O)COc3ccc(Cl)cc3)C(O)(c3cc(F)c(Cl)cc3Cl)C2)cc1OC` (stereo unspecified), the growth is 93.6%.

Consider `CCCCNC(=O)Oc1ccc(/C(=C(/CC)Cc2ccccc2)c2ccc(OCCCN(C)C)cc2)cc1`, for which the growth is 97.6%.

Regarding `COc1ccc(C(=O)Cn2cnc3c(Nc4cc(C(=O)Nc5ccc(N6CCN(CCO)CC6)cc5)ccc4C)ncnc32)cc1`, the growth was 99.2%.

On to `COc1cc(NC(=O)c2cc(OC)c3ccn(C)c3c2)cc2c1C[C@]1(C)CC[C@@H](O)C(C)(C)[C@H]1O2`, for which the growth was 53%.
